T cruzi growth-1: T. cruzi intracellular proliferation inhibitors, primary screen, cell-based, beta-gal Tulahuen parasites, NIH3T3 host, luminescence. T. cruzi beta-gal in NIH3T3, GalScreen luminescence, 90 h. AID 624255, 2012. inhibition, % at 8.34 µM. 77,000 compounds, 5.9% hits;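 active = mean inhibition above about 93%, with at least 55% of replicates each passing it, limit read from the data, passing the limit was not always enough; inconclusive = only one of those two conditions holds; inactive = neither condition holds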
Pf Dd2 growth: P. falciparum Dd2 growth inhibitors, primary screen, SYBR Green fluorescence, single dose replicates; 72 h; hits give low values; activity change, % at 10 µM; 94,000 compounds, 2.3% hits; AID 1159554, 2015; in the data active = activity change below about -80%; inconclusive = no clear call, values can overlap the other calls
C diff growth: C. difficile growth inhibitors, primary screen, HTS; Clostridium difficile clinical isolate growth, OD600, 24 h; hits give low values; growth activity, negative = inhibition, % at 16 µg/mL (by protocol); 86,000 compounds, 0.25% hits; AID 1259249, 2017;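 active = mean growth activity at or below -80% and every replicate also at or below -80%; inconclusive = mean at or below -80% but some replicate above -80%; inactive = mean growth activity above -80%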;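 also: 0% = DMSO wells and -100% = levofloxacin 16 µg/mL wells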
T cruzi growth-2: T. cruzi intracellular proliferation inhibitors, confirmation, cell-based, NIH3T3 host, beta-gal parasite, luminescence, cherry-pick. AID 651739, 2012. T. cruzi beta-gal in NIH3T3, GalScreen luminescence, 90 h. inhibition, % at 8.35 µM. shares compounds with T cruzi growth-1. 5,600 compounds, 72% hits;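 active = mean replicate inhibition above about 95% and at least 55% of replicates individually reaching it, limit read from the data; inconclusive = only one of the two criteria is met; inactive = neither criterion is met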
T cruzi growth-3: inhibitors of intracellular T. cruzi replication, confirmation, NIH3T3 host cells, beta-gal parasites, cherry-pick, set 2 | shares compounds with T cruzi growth-1 | T. cruzi beta-gal in NIH3T3, GalScreen luminescence, 90 h | inhibition, % at 2.09 µM | 5,600 compounds, 21% hits;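 active = mean inhibition above about 95%, with at least 55% of replicates also reaching it, limit read from the data; inconclusive = meets just one of the two conditions; inactive = meets neither condition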;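 also: plate controls were neutral control median for no effect and positive control median for full effect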
3T3 cytotox: cytotoxicity in mouse NIH/3T3 fibroblasts, confirmation, cytotoxicity control for T. cruzi proliferation inhibitor project, cell-based, cherry-pick, single point; NIH/3T3 viability, CellTiter-Glo ATP luminescence, 90 h; AID 651742, 2012; 5,600 compounds, 14% hits; shares compounds with T cruzi growth-1; cytotoxicity (signal decrease), % at 8.35 µM;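 active = mean signal decrease across replicates above about 35% based on untreated-well scatter, with enough replicates individually passing, limit read from the data; inconclusive = no rule stated though some were filed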;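 also: 0% = median of neutral control wells and 100% = median of positive control wells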
3T3 cytotox 2: NIH/3T3 fibroblast cytotoxicity, confirmation, cytotoxicity control, cell-based, cherry-pick, single point, set 2 | shares compounds with T cruzi growth-1 | NIH/3T3 viability, CellTiter-Glo ATP luminescence, 90 h | inhibition, % at 24.9 µM | 5,600 compounds, 56% hits | AID 651744, 2012;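 active = mean loss of cell viability signal at or above a set limit, and enough replicates individually reaching it; inconclusive = meets only the mean limit or only the replicate share; inactive = meets neither condition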;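 also: 0% = median of neutral control wells and 100% = median of positive control wells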
Active calls of the source: *; u = inconclusive; x = no result given. A selection: hits, their analogues and other compounds. The true share with any hit is near 6.7%.

SMILES	T cruzi growth-1	Pf Dd2 growth	C diff growth	T cruzi growth-2	T cruzi growth-3	3T3 cytotox	3T3 cytotox 2
C[C@H]1CN([C@@H](C)CO)C(=O)c2cc(C#Cc3cccnc3)cnc2O[C@@H]1CN(C)Cc1ccccc1	91	-57	x	x	x	x	x
COc1ccc(S(=O)(=O)Nc2ccc3c(c2)[C@H]2C[C@H](CC(=O)N(C)C)O[C@@H](CO)[C@H]2O3)cc1	-8	26	-6	x	x	x	x
Cc1ccc(-c2cnc3c(c2)C(=O)N([C@H](C)CO)C[C@@H](C)[C@H](CN(C)CC2CCCCC2)O3)cc1	35	-65	0	x	x	x	x
O=C(NC1CCCCC1)N[C@H]1CC[C@H](CCNS(=O)(=O)c2ccccc2)O[C@H]1CO	32	-4	-2	x	x	x	x
C[C@H](CO)N1C[C@H](C)[C@@H](CN(C)S(=O)(=O)c2cccs2)Oc2c(NC(=O)Nc3ccc(C(F)(F)F)cc3)cccc2C1=O	104*	-26	-5	82	20	11	57*
CCCC(=O)Nc1ccc2c(c1)OC[C@H](C)N(C(=O)c1cccnc1)C[C@@H](C)[C@H](OC)CN(C)C2=O	100*	-38	x	61	-25	11	-8
C[C@@H]1CN([C@H](C)CO)S(=O)(=O)c2ccc(/C=C/c3ccccc3)cc2O[C@@H]1CN(C)C(=O)c1ccccc1	123*	-61	5	105*	77	79*	79*
O=C(Nc1ccccc1F)N1CCCCN2[C@H](CO)[C@@H](c3ccc(C4=CCCCC4)cc3)[C@H]2C1	103*	-55	20	111*	73	39*	107*
C[C@@H]1CN([C@@H](C)CO)C(=O)c2cc(NC(=O)Cc3ccccc3)ccc2O[C@H]1CN(C)Cc1ccc(C(=O)Nc2ccccc2N)cc1	56	-67	-2	x	x	x	x
OC[C@@H]1CC[C@@H]2O[C@H](CCc3ccc(-c4ccccc4)cc3)[C@H](n3cc(-c4ccccc4)nn3)C[C@@H]2O1	x	u	8	x	x	x	x
O=C(Nc1ccc(C(F)(F)F)cc1)Nc1ccc2c(c1)[C@H]1C[C@H](CC(=O)N3CCc4ccccc4C3)O[C@H](CO)[C@H]1O2	u	-70	22	85	110*	54*	106*
CC=Cc1ccc2n(c1=O)C[C@H]1[C@H](CO)[C@@H](C(=O)NCC3CC3)N(C(=O)C3CCOCC3)[C@@H]21 (mixture of isomers)	28	3	-1	x	x	x	x
C[C@H](CO)N1C[C@H](C)[C@@H](CN(C)S(=O)(=O)c2ccccc2)Oc2ncc(/C=C/c3ccccc3)cc2C1=O	125*	-48	-8	108*	45	-14	20
COCC(=O)N(C)C[C@@H]1Oc2ncc(-c3ccc(F)cc3)cc2C(=O)N([C@@H](C)CO)C[C@H]1C	4	-7	-3	x	x	x	x
COc1ccc(S(=O)(=O)N(C)C[C@@H]2OCCCC[C@@H](C)Oc3ccc(NC(=O)c4ccccc4)cc3C(=O)N([C@@H](C)CO)C[C@@H]2C)cc1	85	-79	32	x	x	x	x
COc1cccc(NC(=O)N(C)C[C@H]2Oc3cc(C#Cc4ccc(F)cc4)ccc3S(=O)(=O)N([C@@H](C)CO)C[C@@H]2C)c1	u	-57	3	99*	108*	8	52*
CCCNC(=O)N1C[C@@H]2[C@H](c3ccccc31)[C@@H](CO)N2Cc1ccccc1F	10	-4	0	x	x	x	x
C[C@H]1CCCCO[C@@H](CN(C)C(=O)Nc2cccc3ccccc23)[C@@H](C)CN([C@@H](C)CO)C(=O)c2cc(NS(=O)(=O)c3ccc(F)cc3)ccc2O1	109*	-78	-6	107*	70	-16	0
CN(C)C(=O)c1ccc(-c2ccc3c(c2)[C@H]2[C@H](CCN2C(=O)c2ccccc2F)[C@@H](CO)N3)cc1	53	-49	1	x	x	x	x
